These results are taken from ChEMBL document CHEMBL1157539, “Thousands of chemical starting points for antimalarial lead identification” (Nature, 2010).

The subject of the first experiment is Plasmodium falciparum. The experiment is described as follows: GSK_TCMDC: Inhibition of Plasmodium falciparum 3D7 in whole red blood cells, using parasite LDH activity as an index of growth. Test compounds present at 2uM. In kind it is functional.
As usually defined, the Inhibition is how much of the control response was suppressed. Low values mean little suppression, high ones strong suppression. `O=C(Nc1ccc(C(=O)N2CCN(CCN3CCN(c4cccc(C(F)(F)F)c4)CC3)CC2)cc1)c1ccc(C(F)(F)F)cc1` yielded an Inhibition of 95%.
Same read-out and setting: to `CN(C)CCCOc1cc(NC(=O)Nc2ccc(-c3ccncc3)c3ccccc23)ccc1I.Cl` belongs 100%.
On the same count and under the same terms, then `CCSc1ccc(C)cc1CON1C(N)=NC(N)=NC1(C)C.Cl`, with 94%; and `C=CCNC(=O)CCCNC(=N)N.Cl`, with 98%; and `CCN(c1cc(C)nc(Nc2ccc(Cl)cc2)n1)[C@H]1CCN(Cc2ccccc2)C1`, with 94%.
Still for that read-out and setting: then `O=C(CCCCCNC(=O)c1ccc(O)c(-c2cccc(C(F)(F)F)c2)c1)NCCN1CCCCC1`, with 99%; and `O=C(NC1CCCC1)c1ccc(N2CCC(NCc3cccc(C(F)(F)F)c3)CC2)cc1`, with 87%.
The compound `CC(=O)N1N=C(c2ccc(F)cc2)Sc2c1nc(-c1ccccc1)n2C(C)=O` returned an Inhibition of 99%.
`O=C(NC1CC1)c1ccc(Cn2c(SCc3cccc(Cl)c3)nc3ccccc3c2=O)cc1` displayed an Inhibition of 90%.
The same measure, in the same setting: to `CN1Cc2cc(NC(=O)/C=C/c3ccccc3Cl)ccc2C(C)(C)C1.Cl` belongs 99%; to `CN1CCCC(COc2cc3c(cc2Br)CCN3C(=O)Nc2ccc(-c3ccncc3)c(Cl)c2)C1` (stereo not given), 100%; to `Cc1cccc2nc(-c3ccc(-c4cccc(NC(=O)c5cncn5C)c4)s3)[nH]c12`, 100%.
`Cc1nn(CC(C)C)c2sc(C(=O)N3CCN(S(=O)(=O)c4ccc(C#N)cc4)CC3)cc12` came in with an Inhibition of 99%.
Still for that read-out and setting: then `O=C(Nc1ccc2ccccc2c1)N(CCCn1ccnc1)Cc1csc(-c2ccc(CNCc3ccccc3)cc2)n1.O=C(O)C(F)(F)F`, with 99%; and `O=C(CCN(Cc1ccco1)c1nc(-c2ccc(F)cc2)nc2ccccc12)NC1CC1`, with 94%.
The same measure, in the same setting: then `COc1cc(C)c(NC(=O)c2cccc3c(=O)c(C)c(-c4ccccc4)oc23)cc1OC`, with 86%; and `O=C(/C=C/c1c(Cl)cccc1Cl)NC1CCC(CN2CCC(c3c[nH]c4ccncc34)CC2)CC1` (stereo not given), with 99%; and `COc1ccc(Nc2ncc(Cl)c(Nc3cccnc3C(N)=O)n2)cc1N1CCN(C)CC1.Cl`, with 95%.
Consider `COc1cc(NC(=O)c2cccs2)c(OC)cc1NC(=O)Nc1cccc(Cl)c1`, for which the Inhibition stood at 83%.
As for `Cc1ccc(-c2cc(C(=O)Nc3ccc(S(=O)(=O)N4CC(C)OC(C)C4)cc3)[nH]n2)c(O)c1` (stereo not given), the Inhibition was found to be 91%.
Same read-out and setting: to `CC(=O)c1cccc(NC(=O)c2ccc(Cl)c(S(=O)(=O)N3CCc4ccccc43)c2)c1` belongs 93%; to `O=C(O)C(F)(F)F.c1cc(OCCN2CCCC2)ccc1CNC1CCN(CC2CCCCC2)CC1`, 100%.
On the same count and under the same terms, then `Cn1cccc1C(=O)C(=O)Nc1ccc(-c2ccc(-c3nc4cc(F)ccc4[nH]3)cc2)cc1`, with 92%.
Still for that read-out and setting: then `CC(C)CCNC(=O)C1Cc2c([nH]c3ccc(Br)cc23)C2(CCN(CCc3ccccc3)CC2)N1` (stereo not given), with 100%; and `O=C1C(c2ccccc2)=C(Nc2ccc([N+](=O)[O-])cc2)c2ccccc21`, with 95%.
For `Cl.OCCNc1nc(Nc2ccc(F)cc2)nc2ccccc12`, the Inhibition stood at 94%.
On the same count and under the same terms, to `CCNC(=O)NC1CCN(Cc2c(-c3cccs3)nc3ccccc3c2C(=O)N[C@@H](C)C2CCCCC2)CC1` belongs 95%.
Still for that read-out and setting: to `CN=c1nc(NN=Cc2ccccc2Cl)[nH]c(=Nc2cccc(C(F)(F)F)c2)[nH]1.Cl` belongs 84%; to `c1ccc(C(c2ccccc2)N2CCN(C(c3cccnc3)c3nnnn3C3CCCC3)CC2)cc1` (stereo not given), 83%; to `O=C(NCc1cccc(C(F)(F)F)c1)[C@@H]1CCCN1C(=O)c1ccc(O)c(-c2ccc(Cl)c(Cl)c2)c1`, 99%.
For `CC(C)CNCc1ccc(-c2cccc(CN(CCCN3CCN(C)CC3)C(=O)/C=C/c3ccccc3)c2)cc1.O=C(O)C(F)(F)F`, the Inhibition is on record as 95%.
On the same count and under the same terms, to `CC1(C)C(N(O)C(=O)Nc2ccc(Cl)c(Cl)c2)N(c2ccc(Cl)c(Cl)c2)C(=O)N1CCc1ccccc1` (stereo not given) belongs 91%; to `CN(C)Cc1cccc2nc(-c3csc(Cc4cc(Cl)ccc4OCc4ccccc4)n3)[nH]c12`, 100%.
On the same count and under the same terms, then `CC(C)c1nc(N2CCN(C(=S)NCc3ccccc3)CC2)c(C#N)c2c1COC(C)(C)C2`, with 99%; and `Br.C/C=C/C=C/C1=NCCc2cc(OCCC)ccc21`, with 87%; and `COc1ccc(NC(=O)C2c3ccccc3C(=O)N(C3CCCC3)C2c2cccs2)cc1` (stereo not given), with 93%.
Still for that read-out and setting: to `O=C(Nc1ccc(-c2ccccc2)cc1)Nc1cccc(OCCN2CCCC2)c1.O=C(O)C(F)(F)F` belongs 94%; to `Cc1cccc2nc(-c3cccc(-c4cccc(CN5CCN(c6ccncc6)CC5)c4)c3)[nH]c12.O=C(O)C(F)(F)F`, 100%.
`Cc1ccccc1Nc1cc(Nc2ccccc2C)c2ccccc2n1` gave an Inhibition of 96%.
Still for that read-out and setting: to `N#Cc1ccc(Sc2nnc(-c3ccccc3Cl)n2CC2CCCCC2)cc1[N+](=O)[O-]` belongs 85%.

In the next experiment the test system is Plasmodium falciparum. The experiment is described as follows: GSK_TCMDC: Inhibition of Plasmodium falciparum Dd2 in whole red blood cells, using parasite LDH activity as an index of growth. Test compounds present at 2uM. In kind it is functional.
Regarding `O=C(Nc1ccc(C(=O)N2CCN(CCN3CCN(c4cccc(C(F)(F)F)c4)CC3)CC2)cc1)c1ccc(C(F)(F)F)cc1`, the Inhibition is 28%.
Take `CN(C)CCCOc1cc(NC(=O)Nc2ccc(-c3ccncc3)c3ccccc23)ccc1I.Cl`: the Inhibition worked out at 97%.
In turn, `CCSc1ccc(C)cc1CON1C(N)=NC(N)=NC1(C)C.Cl` gave an Inhibition of 96%.
Same read-out and setting: to `C=CCNC(=O)CCCNC(=N)N.Cl` belongs 12%; to `CCN(c1cc(C)nc(Nc2ccc(Cl)cc2)n1)[C@H]1CCN(Cc2ccccc2)C1`, 31%.
In the case of `O=C(CCCCCNC(=O)c1ccc(O)c(-c2cccc(C(F)(F)F)c2)c1)NCCN1CCCCC1`, the Inhibition was 0%.
Still for that read-out and setting: to `O=C(NC1CCCC1)c1ccc(N2CCC(NCc3cccc(C(F)(F)F)c3)CC2)cc1` belongs 75%; to `CC(=O)N1N=C(c2ccc(F)cc2)Sc2c1nc(-c1ccccc1)n2C(C)=O`, 67%.
On the same count and under the same terms, then `O=C(NC1CC1)c1ccc(Cn2c(SCc3cccc(Cl)c3)nc3ccccc3c2=O)cc1`, with 70%.
The same measure, in the same setting: then `CN1Cc2cc(NC(=O)/C=C/c3ccccc3Cl)ccc2C(C)(C)C1.Cl`, with 96%; and `CN1CCCC(COc2cc3c(cc2Br)CCN3C(=O)Nc2ccc(-c3ccncc3)c(Cl)c2)C1` (stereo not given), with 96%; and `Cc1cccc2nc(-c3ccc(-c4cccc(NC(=O)c5cncn5C)c4)s3)[nH]c12`, with 16%.
Compound `Cc1nn(CC(C)C)c2sc(C(=O)N3CCN(S(=O)(=O)c4ccc(C#N)cc4)CC3)cc12` gave an Inhibition of 99%.
On the same count and under the same terms, then `O=C(Nc1ccc2ccccc2c1)N(CCCn1ccnc1)Cc1csc(-c2ccc(CNCc3ccccc3)cc2)n1.O=C(O)C(F)(F)F`, with 53%; and `O=C(CCN(Cc1ccco1)c1nc(-c2ccc(F)cc2)nc2ccccc12)NC1CC1`, with 54%; and `COc1cc(C)c(NC(=O)c2cccc3c(=O)c(C)c(-c4ccccc4)oc23)cc1OC`, with 32%.
The same measure, in the same setting: to `O=C(/C=C/c1c(Cl)cccc1Cl)NC1CCC(CN2CCC(c3c[nH]c4ccncc34)CC2)CC1` (stereo not given) belongs 100%; to `COc1ccc(Nc2ncc(Cl)c(Nc3cccnc3C(N)=O)n2)cc1N1CCN(C)CC1.Cl`, 97%.
Still for that read-out and setting: to `COc1cc(NC(=O)c2cccs2)c(OC)cc1NC(=O)Nc1cccc(Cl)c1` belongs 10%; to `Cc1ccc(-c2cc(C(=O)Nc3ccc(S(=O)(=O)N4CC(C)OC(C)C4)cc3)[nH]n2)c(O)c1` (stereo not given), 98%; to `CC(=O)c1cccc(NC(=O)c2ccc(Cl)c(S(=O)(=O)N3CCc4ccccc43)c2)c1`, 11%.
Regarding `O=C(O)C(F)(F)F.c1cc(OCCN2CCCC2)ccc1CNC1CCN(CC2CCCCC2)CC1`, the Inhibition is 54%.
Compound `Cn1cccc1C(=O)C(=O)Nc1ccc(-c2ccc(-c3nc4cc(F)ccc4[nH]3)cc2)cc1` registered an Inhibition of 33%.
The same measure, in the same setting: to `CC(C)CCNC(=O)C1Cc2c([nH]c3ccc(Br)cc23)C2(CCN(CCc3ccccc3)CC2)N1` (stereo not given) belongs 61%; to `O=C1C(c2ccccc2)=C(Nc2ccc([N+](=O)[O-])cc2)c2ccccc21`, 73%.
On the same count and under the same terms, to `Cl.OCCNc1nc(Nc2ccc(F)cc2)nc2ccccc12` belongs 73%.
On the same count and under the same terms, then `CCNC(=O)NC1CCN(Cc2c(-c3cccs3)nc3ccccc3c2C(=O)N[C@@H](C)C2CCCCC2)CC1`, with 96%.
`CN=c1nc(NN=Cc2ccccc2Cl)[nH]c(=Nc2cccc(C(F)(F)F)c2)[nH]1.Cl` gave an Inhibition of 0%.
On the same count and under the same terms, then `c1ccc(C(c2ccccc2)N2CCN(C(c3cccnc3)c3nnnn3C3CCCC3)CC2)cc1` (stereo not given), with 59%; and `O=C(NCc1cccc(C(F)(F)F)c1)[C@@H]1CCCN1C(=O)c1ccc(O)c(-c2ccc(Cl)c(Cl)c2)c1`, with 97%.
The same measure, in the same setting: then `CC(C)CNCc1ccc(-c2cccc(CN(CCCN3CCN(C)CC3)C(=O)/C=C/c3ccccc3)c2)cc1.O=C(O)C(F)(F)F`, with 93%; and `CC1(C)C(N(O)C(=O)Nc2ccc(Cl)c(Cl)c2)N(c2ccc(Cl)c(Cl)c2)C(=O)N1CCc1ccccc1` (stereo not given), with 93%.
Regarding `CN(C)Cc1cccc2nc(-c3csc(Cc4cc(Cl)ccc4OCc4ccccc4)n3)[nH]c12`, the Inhibition worked out at 77%.
Still for that read-out and setting: then `CC(C)c1nc(N2CCN(C(=S)NCc3ccccc3)CC2)c(C#N)c2c1COC(C)(C)C2`, with 100%; and `Br.C/C=C/C=C/C1=NCCc2cc(OCCC)ccc21`, with 40%; and `COc1ccc(NC(=O)C2c3ccccc3C(=O)N(C3CCCC3)C2c2cccs2)cc1` (stereo not given), with 75%.
Still for that read-out and setting: to `O=C(Nc1ccc(-c2ccccc2)cc1)Nc1cccc(OCCN2CCCC2)c1.O=C(O)C(F)(F)F` belongs 14%; to `Cc1cccc2nc(-c3cccc(-c4cccc(CN5CCN(c6ccncc6)CC5)c4)c3)[nH]c12.O=C(O)C(F)(F)F`, 96%.
`Cc1ccccc1Nc1cc(Nc2ccccc2C)c2ccccc2n1`: the Inhibition is given as 93%.
Same read-out and setting: then `N#Cc1ccc(Sc2nnc(-c3ccccc3Cl)n2CC2CCCCC2)cc1[N+](=O)[O-]`, with 34%.
